From PubChem BioAssay
Compounds with a hit are over-represented: about 4.2% of the library has one in this group of screens.
GDH-TPI inh – counter-screen for M. tuberculosis FBA inhibitors: GDH-TPI coupled enzymes | GDH-TPI coupled enzyme counterscreen, NADH absorbance | inhibition, % at 4.8 µM | actives 1.2% (n = 360,000) | AID 588335;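 note: 0% = DMSO wells and 100% = wells lacking the enzyme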
RecA intein inh – blocks M. tuberculosis RecA intein splicing; inhibition, % (no concentration beside the values); actives 0.75% (n = 290,000); AID 2221; P9WHJ3; cell-free RecA intein splicing, fluorescence; in the data active = inhibition above about 30%;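 note: 0% = vehicle wells and 100% = reference inhibitor control wells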
Mtb FBA inh – inhibitors of M. tuberculosis fructose-bisphosphate aldolase; purified M. tuberculosis FBA, fluorescence read-out; AID 588726; inhibition, % at 1 µM; actives 2.3% (n = 360,000); in the data active = inhibition above about 27%;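 note: 0% = vehicle and 100% = reference inhibitor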
Target sequence (P9WQA3 whole entry, looked up): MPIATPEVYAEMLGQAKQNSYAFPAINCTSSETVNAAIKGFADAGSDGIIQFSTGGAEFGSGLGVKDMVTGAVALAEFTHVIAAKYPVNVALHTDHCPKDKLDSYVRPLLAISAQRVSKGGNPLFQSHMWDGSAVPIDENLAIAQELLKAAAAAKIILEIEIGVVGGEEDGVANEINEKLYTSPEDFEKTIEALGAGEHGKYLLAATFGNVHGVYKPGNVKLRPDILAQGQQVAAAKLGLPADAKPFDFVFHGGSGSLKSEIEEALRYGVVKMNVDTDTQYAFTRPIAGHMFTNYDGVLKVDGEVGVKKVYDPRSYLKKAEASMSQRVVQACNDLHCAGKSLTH
Mtb bLac sens – beta-lactam sensitization of Mtb H37Rv; M. tuberculosis H37Rv growth with meropenem, percent inhibition; inhibition, % at 25 µM; actives 0.27% (n = 330,000); AID 434955; call rule not given here;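 note: growth measured after seven days incubation then overnight dye step; 0% = bacteria only wells and 100% = bacteria with antibiotic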
CCHF vOTU inh – CCHFV vOTU protease inhibition; AID 651958; Pep-AMC fluorescence; inhibition, % at 11.5 µM; actives 0.55% (n = 370,000); note: 0% = vehicle wells with enzyme and 100% = no enzyme wells
The depositor's hits bear a star; i = inactive; nt = not tested or not shown; + = active, no number. Cut-off read from the data, not from the text of the source, unless noted: active = inhibition above about 30%; inactive = the rest.

SMILES	GDH-TPI inh	RecA intein inh	Mtb FBA inh	Mtb bLac sens	CCHF vOTU inh
COc1ccc(/C=N/N=C2/NC(=O)CC(C(=O)O)S2)cc1 (configuration not stated)	55*	-3	-3	0	10
O=C(O)c1ccc(C#Cc2cccc(F)c2)cn1	nt	nt	nt	nt	-2
COc1ccccc1CCC(=O)Nc1ccc2c(c1)c(=O)n(C)n2C	8	nt	189*	nt	-119
CCc1ccc2c(c1)c(N=NC1=NC(=O)CS1)c(O)n2CC	31*	2	-8	95	12
CCn1c(COc2cccc(C)c2)nnc1SCC(=O)Nc1cccc(C(=O)O)c1	15	-7	6	-1	7
COc1ccc(/C=N/n2c(-c3ccccc3)n[nH]c2=S)cc1	3	3	3	-1	-12
COc1ccc(-n2c(=O)/c(=C\c3cccs3)s/c2=C(/C#N)C(=O)NCCN2CCOCC2)cc1	34*	-1	-5	-1	6
CN(C)N=Nc1nc2c(c(=O)n(C)c(=O)n2C)n1CC1CO1 (configuration not stated)	35*	0	-2	0	-4
Cc1cc(N2CCN(C)CC2)nc2ccc(NC(=S)N3CCN(c4ccc(F)cc4)CC3)cc12	-3	0	9	32	-14
Cc1cc(C)nc(-n2ncc3c2CC(c2ccccc2)CC3=O)n1 (configuration not stated)	6	2	-1	3	16
Cc1ccc2nc(-c3ccc(NC(=O)C(C)Sc4nncs4)cc3)sc2c1 (configuration not stated)	34*	4	15	64	-16
CCOc1cc(/C=N/N=C2/NC(=O)C(CC(=O)O)S2)ccc1OCc1ccccc1Cl (configuration not stated)	40*	2	0	2	17
O=C(Cc1ccccc1)c1ccc(N2CCOCC2)cc1	37*	nt	6	nt	20
CN(C)c1ccc(/C=N/NC(=O)c2ccc(Cl)cc2)cc1	31*	2	1	8	0
COc1ccc(C(=O)NCCCN2CCCC2=O)cc1	3	-1	5	-2	-1
COC(=O)[C@H](C(C)C)N(CCCc1cn(Cc2ccc(C)cc2)nn1)S(=O)(=O)c1ccccc1Br	nt	nt	nt	nt	9
O=C(CC1S/C(=N/N=C/c2cccs2)NC1=O)Nc1ccccc1F (configuration not stated)	33*	-2	4	0	-2
Cc1ccc(C(=O)NCc2ccc3c(c2)OCO3)c(Cl)c1	6	nt	4	nt	-10
CCOC(=O)c1nc(-c2ccccc2)oc1N(C)C	15	nt	131*	1	-64
CC(=O)C(=Nc1ccc(Cl)cc1Cl)NNc1cccc(Cl)c1	31*	34*	1	94	10
COC(=O)c1ccc(COc2ccc(/C=N/Nc3nc(C)cc(=O)[nH]3)cc2)cc1	36*	-1	0	1	-4
Cc1ccsc1/C=N/NC(=O)c1sccc1C	15	-2	-4	-1	3
COc1cc(C2CC(c3ccccc3)=NN2c2ccccc2)ccc1OCC(=O)O (configuration not stated)	12	-84	+	0	-27
Cc1ccc(CNc2oc(-c3cccs3)nc2C#N)cc1	7	9	+	5	-198
CC(C)(C)OC(=O)/C=C/[C@H](CCCCl)Sc1ccc(C(C)(C)C)cc1	nt	nt	nt	nt	25
SMILES	GDH-TPI inh	RecA intein inh	Mtb FBA inh	Mtb bLac sens	CCHF vOTU inh
CCn1c(=O)n(CC(=O)N2CCCN(Cc3ccccc3)CC2)c(=O)c2ccccc21	nt	nt	nt	nt	-7
C=CCn1c(=O)/c(=C\c2ccsc2)s/c1=C(/C#N)C(=O)NCCN1CCOCC1	8	-2	1	2	nt
Cc1cc(C)nc(NC(=O)c2cnc3sccn3c2=O)n1	46*	3	4	0	8
COC(=O)[C@]12CCCCC=C1N(Cc1ccc(OC)cc1)C(=O)[C@@H]2CC(=O)NCc1ccccc1	nt	nt	nt	nt	4
CCN(CC)CCN(C(=O)c1cc2c(ccc3ccccc32)oc1=O)c1nc2cc3c(cc2s1)OCCO3	11	-8	+	7	-184
COc1ccc2ccccc2c1/C=N/NC(=S)Nc1cc(S(=O)(=O)N2CCOCC2)ccc1N1CCOCC1	5	-6	1	-2	-4
C=CCN1[C@@H](Cc2ccccc2)COc2cc(F)ccc2S1(=O)=O	nt	nt	nt	nt	7
Nc1ccc(-c2nc3ncccc3o2)c(O)c1	59*	-4	+	63	-191
CCN1CCN(c2nc3ccccc3n3cnnc23)CC1	32*	4	-2	-1	9
Fc1ccc(N2CCN(C3=Nc4ccccc4Sc4ccccc43)CC2)cc1	nt	nt	nt	nt	3
